Laboratory results taken from PubChem BioAssay (NCI).
This is part of a sample that, as a whole, favours compounds with a hit. Of some 83,000 tested, about 20% had one in any assay.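 Each cell line was grown in a 96-well plate and treated with one concentration of compound for 48 hours. Values below 10 were considered active.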 Active and inactive are the calls of the source.

These molecules were tested on CCRF-CEM leukemia (assay: NCI-60 one-dose screen, 48 h (100 = growth as untreated, 0 = no growth, -100 = all killed)). Conditions: 10 µM unless noted.
Experimental: Growth inhibition of the CCRF-CEM human tumor cell line is measured as a screen for anti-cancer activity. Cells are grown in 96 well plates and exposed to the test compound for 48 hours. Compounds are tested at a single concentration, which is 10^-5 M for most compounds. The reported endpoint is percent growth (GI% or GIPRCNT), where numbers from 0 - 100% represent growth inhibition, and numbers from -100% - 0 represent cell death. For example, a value of 40 represents 60% growth inhibition. A value of 0 means no net growth occurred over the course of the experiment. A value of -40 indicates 40% of cells at the beginning of the experiment died by the end of the experiment. A value of -100 means all cells are dead at the end of the experiment.
NCI-60 Human Tumor Cell Lines Screen was performed using the standard one-dose NCI protocol, which is described in more detail at https://dtp.cancer.gov/discovery_development/nci-60/default.htm.
Compounds with GIPRCNT values below 10 were considered active. Activity score was based on GIPRCNT using the following formula: […]
Score is 0 for GIPRCNT values of 100 or above, 50 for GIPRCNT values of 0, and 100 for GIPRCNT values of -100.

**Q.** `COc1cc(C=C2C(=O)NC(=S)NC2=O)cc(CN2CCCC2)c1O` was tested. Which growth did it give?
**A.** Its growth is 107% (inactive).

**Q.** With `O=C(c1c[nH]c2ccccc12)c1n[nH]c(=S)n1-c1ccc([N+](=O)[O-])cc1` as the molecule, how does the growth read?
**A.** The growth was 85.1% (inactive).

**Q.** For `O=C(NN1C(=O)CSC1c1cccc([N+](=O)[O-])c1)c1ccc(NC(=O)c2ccccn2)cc1` (stereo not given), which growth is on record?
**A.** The growth was 110% (inactive).

**Q.** Which growth does the source give for `CSc1nc(-c2ccco2)c(C#N)c(=O)n1C` here?
**A.** Its growth is 88.7% (inactive).

**Q.** With `O=Nc1ccc(NC(=O)Nc2ccc([N+](=O)[O-])cc2)cc1` as the molecule, how does the growth read?
**A.** The growth was 68.4% (inactive).

**Q.** Which growth does the source give for `Clc1ccc2nn3c4ccccc4c(OCCN4CCOCC4)nc3c2c1` here?
**A.** Its growth is 96.2% (inactive).

**Q.** `COc1cc(OC)c2c(=O)c3c(CC=C(C)C)cc(OC)c(O)c3oc2c1` was tested. Which growth did it give?
**A.** The growth was 76.9% (inactive).

**Q.** Which growth does the source give for `CCOC(=O)C#Cc1c(C(=O)OCC)nnn1[C@@H]1O[C@H](COC)[C@@H](OC)[C@H]1OC` here?
**A.** Its growth is 27.7% (inactive).

**Q.** How did the growth turn out when `COc1ccc(Nc2ncc(I)c(NCCCNC(=O)C3CCC3)n2)cc1` was run?
**A.** Its growth is 2.24% (active).

**Q.** Which growth does the source give for `Cc1ccc(S(=O)(=O)OC[C@]23CCC(C)(C)C[C@H]2C2=CC[C@@H]4[C@@]5(C)CCCNC(C)(C)[C@@H]5CC[C@@]4(C)[C@]2(C)CC3)cc1` here?
**A.** The growth was 34.5% (inactive).

**Q.** With `COc1cc(C=Nc2oc(-c3ccccc3)c(-c3ccccc3)c2C#N)cc(CN2CCCC2)c1O` as the molecule, how does the growth read?
**A.** Its growth is 102% (inactive).

**Q.** `CCCCCCCCn1ccc2cc(NC(=O)CN3CCN(c4cc(C)nc(Cl)n4)CC3)ccc21` was tested. Which growth did it give?
**A.** Its growth is -35.7% (active).

**Q.** Which growth does the source give for `O=S(=O)(NCCNc1nccc(-c2c(-c3ccc(F)c(O)c3)nc3sccn23)n1)c1ccc(Cl)cc1` here?
**A.** The growth was 14.2% (inactive).

**Q.** Which growth does the source give for `CSc1nc2ccc(C)cc2cc1/C=C1/C=C(c2ccccc2)NC1=O` here?
**A.** Its growth is 48.3% (inactive).

**Q.** With `CNC(=O)NCC1OC(n2cnc3c(NC(=O)Nc4ccccc4)ncnc32)C2OC(=O)CC12` (stereo not given) as the molecule, how does the growth read?
**A.** Its growth is 94.1% (inactive).

**Q.** Which growth does the source give for `O=C(NCCN1CCOCC1)OCc1ccc2c(Cl)cc(Cl)c(O)c2n1` here?
**A.** Its growth is 48.3% (inactive).

**Q.** For `COc1ccc(C(c2cc(OC)c(OC)c(OC)c2)N2CCCCC2)cc1` (stereo not given), which growth is on record?
**A.** Its growth is 29.9% (inactive).

**Q.** Which growth does the source give for `c1ccc(-c2nc3ccccc3[nH]2)c(OCCCCCOc2ccccc2-c2nc3ccccc3[nH]2)c1` here?
**A.** The growth was -44.1% (active).

**Q.** For `Cc1nc2ccccc2c(/C=C/c2ccc(F)cc2)c1C(=O)/C=C/c1ccccc1`, which growth is on record?
**A.** The growth was 7.91% (active).

**Q.** With `COC(=O)c1c2c(c(C)[n+]([O-])c1C)C(=O)C(NCc1ccccc1)=CC2=O` as the molecule, how does the growth read?
**A.** Its growth is 21.9% (inactive).

**Q.** With `C[C@@H]1CN(c2cnc(C(=O)Nc3cc(F)cc4cccnc34)cn2)C[C@H](C)N1` as the molecule, how does the growth read?
**A.** The growth was 26.9% (inactive).

**Q.** With `CC(C)Cc1nc(Nc2ccccc2)[nH]c(=O)c1C#N` as the molecule, how does the growth read?
**A.** The growth was 60.2% (inactive).

**Q.** `O=C1CCCC1[n+]1ccccc1` (stereo not given) was tested. Which growth did it give?
**A.** The growth was 105% (inactive).

**Q.** For `COc1ccc(C/C(C)=C(\c2ccc(Cl)cc2)c2ccc(OCCN3CCCC3)cc2)cc1`, which growth is on record?
**A.** The growth was 57.2% (inactive).

**Q.** With `CN(C)c1ccc([C@@H](C(=O)Nc2cccc([N+](=O)[O-])c2)N(C(=O)c2cc3ccccc3[nH]2)c2cccc([N+](=O)[O-])c2)cc1` as the molecule, how does the growth read?
**A.** The growth was 96.1% (inactive).

**Q.** With `O=C(NCc1ccc(Cn2c(=O)sn(-c3ccccc3)c2=O)cc1)OCc1ccc2cccc(O)c2n1` as the molecule, how does the growth read?
**A.** Its growth is 0.307% (active).

**Q.** How did the growth turn out when `CCCC(=O)NC(c1ccc2c(c1)OCO2)c1cc(Cl)c2cccnc2c1O` (stereo not given) was run?
**A.** Its growth is 13.2% (inactive).

**Q.** `C#Cc1cccc(Nc2ncnc3cc(NC(=O)CCl)ccc23)c1` was tested. Which growth did it give?
**A.** The growth was -19.4% (active).

**Q.** How did the growth turn out when `COc1cc2c(c(OC)c1OC)C(=O)CC(c1cccc(C(=O)Nc3ccccc3Br)c1)O2` (stereo not given) was run?
**A.** The growth was 68.9% (inactive).

**Q.** How did the growth turn out when `COc1nc(/C=C\Nc2ccc3c(c2)OCCOCCOCCOCCO3)nc(OC)n1` was run?
**A.** The growth was 118% (inactive).

**Q.** With `COc1ccc(-c2cc(-c3cn(-c4cccc(Cl)c4)nc3-c3ccc(OC)cc3)on2)cc1` as the molecule, how does the growth read?
**A.** Its growth is 88.1% (inactive).

**Q.** `O=C(/C=C/C12c3ccccc3C(c3ccccc31)C1C(=O)NC(=O)C12)c1ccc(I)cc1` (stereo not given) was tested. Which growth did it give?
**A.** The growth was 1.53% (active).

**Q.** With `CCOC(=O)/C=C1\S/C(=N\Nc2cc(=O)[nH]c3ccc(Br)cc23)N(c2ccccc2)C1=O` as the molecule, how does the growth read?
**A.** The growth was 10.5% (inactive).

**Q.** `CC[C@H](Nc1nc(N)nc(C)c1C#N)c1nc2cccc(CN(C)c3ncc(C(=O)NO)cn3)c2c(=O)n1-c1ccccc1` was tested. Which growth did it give?
**A.** Its growth is 15.3% (inactive).

**Q.** For `Cc1ccc(O)c(NC(=O)c2cccc(Nc3ccnc(C(F)(F)F)c3)c2)c1`, which growth is on record?
**A.** Its growth is -1.16% (active).

**Q.** How did the growth turn out when `COc1ccc(C2C3=C(COC3=O)N(CCO)c3cc4c(cc32)OCO4)cc1OC` (stereo not given) was run?
**A.** The growth was 65.2% (inactive).

**Q.** How did the growth turn out when `O=C(/C=C/c1ccccc1Cl)c1cccc(OCCCCOc2cccc(C(=O)/C=C/c3ccccc3Cl)c2)c1` was run?
**A.** Its growth is 91.8% (inactive).

**Q.** Which growth does the source give for `CC(=O)O[C@H]1CC[C@]2(C)[C@H]3CC=C4[C@@H]5CC(C)(C)CC[C@]5(C(=O)N5CCN(CCC#N)CC5)CC[C@@]4(C)[C@]3(C)CC[C@H]2C1(C)C` here?
**A.** Its growth is 27.5% (inactive).

**Q.** With `Cc1c(C(C)(C)O)cn2ncnc(Oc3ccc(NC(=O)Nc4ccc(Cl)c(C(F)(F)F)c4)c(F)c3)c12` as the molecule, how does the growth read?
**A.** The growth was 29.2% (inactive).

**Q.** How did the growth turn out when `CC1(C)N=C(N)N=C(N)N1c1cc(Cl)ccc1Cl` was run?
**A.** The growth was 96.1% (inactive).
